# PubChem BioAssay (NCATS)
# Records with an inconclusive call do not appear. Activity calls are given as the source filed them. Unless noted, calls follow the shape of the dose curve; as a rule, active = well fitted curve in the direction sought with a large enough effect; inconclusive = small, poorly fitted or top-dose-only effect, or another doubt; inactive = no such curve, though single readings can be large; an effect the other way counts as inactive or inconclusive.
# Test system: not listed separately
# Test: NCATS anti-infectives library activity on HEK293 viability as a counter-qHTS vs the C. elegans viability qHTS (AID 1745854); also: % is scaled to controls: 0 for no effect and ±100 for the full control effect
# Details: HEK293 viability counter-screen; series mostly up to 41.8 µM; activity change, negative = cytotoxicity: at the top concentration
# Summary of the method: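 HEK293 cells, 1500 per well, exposed 24 hr at 37C in 5% CO2 to compounds in a 1:5 titration, up to 41.7 uM final. Viability read as CellTiter-Glo luminescence after 10 min at room temperature.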
row,SMILES,"activity change, negative = cytotoxicity"
1,COc1cc(C[C@H]2C(=O)OC[C@@H]2Cc2ccc(OC)c(OC)c2)ccc1O,-26.7% (inactive)
2,CCC[C@H](N[C@H]1CCc2cc(F)cc(F)c2C1)C(=O)Nc1cn(C(C)(C)CNCC(C)(C)C)cn1,-1.21% (inactive)
3,CCCc1ccc(OCC(=O)N(Cc2nc(-c3cccnc3)no2)C(C)C)cc1,-18.8% (inactive)
4,CC(=O)C1=C(O)C=C2Oc3c(C(C)=O)c(O)c(C)c(O)c3[C@]2(C)C1=O,10.2% (inactive)
5,NS(=O)(=O)c1ccc(NC(=O)Nc2ccc(F)cc2)cc1,-11.8% (inactive)
6,O=C(Cc1cccc(OC(F)(F)F)c1)Nc1ccc(CCCCc2nnc(NC(=O)Cc3ccccn3)s2)nn1,6.63% (inactive)
7,COc1cccc(N2CCN(C3=Nc4c(F)cccc4[C@H](CC(=O)O)N3c3cc(C(F)(F)F)ccc3OC)CC2)c1,-3.24% (inactive)
8,COC1CCN(C(=O)c2cc(Cc3n[nH]c(=O)c4ccccc34)ccc2F)CC1,-6.92% (inactive)
9,Cc1cnc(-c2ccccc2C(C)C)nc1NCc1ccc(-n2ccnn2)cc1,-18.8% (inactive)
10,COc1ccc(NC(=O)c2ccc(C(=N)N(C)C)cc2)c(C(=O)Nc2ccc(Cl)cn2)c1,-3.04% (inactive)
11,CCCC(CCC)C(N)=O,-16% [at 83.3 µM] (inactive)
12,Cn1cc(-c2ccc(S(=O)(=O)n3ccc(/C=C/C(=O)Nc4ccccc4N)c3)cc2)cn1,-11.9% (inactive)
13,Cc1cc2ncc(C(=O)NCC(C)(C)NCC(=O)N3CCC[C@H]3C#N)cn2n1,6.98% (inactive)
14,Cn1nc(C(C)(C)C)cc1C(=O)N[C@@H](Cc1cccc(Cl)c1)C(=O)NCC#N,-6.57% (inactive)
15,O=C(Nc1cc(C(F)(F)F)ccc1N1CCCCC1)c1ccncc1,-26.1% (inactive)
16,O=C(NCC1(c2nc(-c3ccccc3)cs2)CCOCC1)c1cccc(-c2noc(C(F)(F)F)n2)c1,-4.3% (inactive)
17,CCC[C@@]1(CCc2ccccc2)CC(O)=C([C@H](CC)c2cccc(NS(=O)(=O)c3ccc(C(F)(F)F)cn3)c2)C(=O)O1,-12.3% (inactive)
18,CC(C)(CNC(=O)c1cccc(-c2noc(C(F)(F)F)n2)c1)c1coc(-c2ccccc2)n1,-17% (inactive)
19,CC(C)CCNC(=O)[C@H](CC(C)C)NC(=O)[C@H]1O[C@@H]1C(=O)O,-3.92% (inactive)
20,O=c1[nH]c([C@@H]2CCCN2)nc2c1oc1ccc(Cl)cc12,-6.24% (inactive)
21,O=C(NC[C@H]1CN(c2ccc(N3CCOCC3=O)cc2)C(=O)O1)c1ccc(Cl)s1,7.46% (inactive)
22,CCCN1CCC=C(c2cc(-c3ccc(C)cc3)no2)C1,-16.4% (inactive)

# Test system: not listed separately
# Test: NCATS anti-infectives library activity on the primary C. elegans qHTS viability assay (AID 1745855; calls by dose curve; also: potency is read from the fitted curve at half-maximal effect)
# Details: C. elegans worm area imaging, day 7; series mostly up to 41.8 µM; outcome: at the top concentration
# Summary of the method: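 Viability is taken from GFP fluorescence of PE254-GFP-FLuc C. elegans imaged by laser cytometry over 7 days. Ten L1 worms per well grow at 21 °C on TOP10 E. coli capsules with titrated compound; levamisole marks toxicity.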
SMILES,outcome,Potency
CCC[C@H](N[C@H]1CCc2cc(F)cc(F)c2C1)C(=O)Nc1cn(C(C)(C)CNCC(C)(C)C)cn1,inactive,
CCCc1ccc(OCC(=O)N(Cc2nc(-c3cccnc3)no2)C(C)C)cc1,inactive,
NS(=O)(=O)c1ccc(NC(=O)Nc2ccc(F)cc2)cc1,,12.9 µM (active)
Cn1nc(C(C)(C)C)cc1C(=O)N[C@@H](Cc1cccc(Cl)c1)C(=O)NCC#N,inactive,
O=C(Nc1cc(C(F)(F)F)ccc1N1CCCCC1)c1ccncc1,inactive,
CCCN1CCC=C(c2cc(-c3ccc(C)cc3)no2)C1,,6.48 µM (active)

# Target: Glutathione peroxidase 1 (Homo sapiens) (UniProt P07203)
# Test: Primary qHTS Assay for Inhibitors of Recombinant Selenoprotein Glutathione Peroxidase 1 (GPX1) (AID 1845191); also: nearly all actives have a fitted effect of over 65% in size; as to activity, negative = inhibition: % is scaled to controls: 0 for no effect and ±100 for the full control effect
# Details: recombinant GPX1, GR-coupled NADPH fluorescence, 15 min; series mostly up to 48.8 µM; activity, negative = inhibition: at the top concentration; outcome: at the top concentration
# Summary of the method: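 10 nM GPX1 + cpd, 30 min RT; start w/ 1 mM GSH, 0.5 mM cumene hydroperoxide, 0.5 mM NADPH, 100 nM GR, 0.01% BSA; buffer 50 mM Tris-HCl pH 7.5, 2 mM EDTA, 150 mM NaCl; Fl 340/450, 0 & 15 min.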
# Sequence of Glutathione peroxidase 1 (Homo sapiens) (P07203 whole entry, looked up): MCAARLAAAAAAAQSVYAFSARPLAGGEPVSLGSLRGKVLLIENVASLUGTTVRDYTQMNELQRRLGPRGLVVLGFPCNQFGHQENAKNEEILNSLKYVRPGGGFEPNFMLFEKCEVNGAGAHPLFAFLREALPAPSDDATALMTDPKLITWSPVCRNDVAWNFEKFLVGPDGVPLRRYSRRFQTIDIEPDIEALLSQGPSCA
SMILES,"activity, negative = inhibition",Potency,outcome
COc1cc(C[C@H]2C(=O)OC[C@@H]2Cc2ccc(OC)c(OC)c2)ccc1O,-3.53% [at 27.7 µM] (inactive),,
CCC[C@H](N[C@H]1CCc2cc(F)cc(F)c2C1)C(=O)Nc1cn(C(C)(C)CNCC(C)(C)C)cn1,,inactive,
CCCc1ccc(OCC(=O)N(Cc2nc(-c3cccnc3)no2)C(C)C)cc1,,,inactive
CC(=O)C1=C(O)C=C2Oc3c(C(C)=O)c(O)c(C)c(O)c3[C@]2(C)C1=O,,,inactive
NS(=O)(=O)c1ccc(NC(=O)Nc2ccc(F)cc2)cc1,1.48% (inactive),,
O=C(Cc1cccc(OC(F)(F)F)c1)Nc1ccc(CCCCc2nnc(NC(=O)Cc3ccccn3)s2)nn1,3.69% (inactive),,
COc1cccc(N2CCN(C3=Nc4c(F)cccc4[C@H](CC(=O)O)N3c3cc(C(F)(F)F)ccc3OC)CC2)c1,,inactive,
CCC(CC)C(c1ccc(Nc2nc3ccccc3s2)cc1)n1cncn1 (centres undefined),1.98% (inactive),,
COC1CCN(C(=O)c2cc(Cc3n[nH]c(=O)c4ccccc34)ccc2F)CC1,,,inactive
Cc1cnc(-c2ccccc2C(C)C)nc1NCc1ccc(-n2ccnn2)cc1,,inactive,
COc1ccc(NC(=O)c2ccc(C(=N)N(C)C)cc2)c(C(=O)Nc2ccc(Cl)cn2)c1,,inactive,
Cn1cc(-c2ccc(S(=O)(=O)n3ccc(/C=C/C(=O)Nc4ccccc4N)c3)cc2)cn1,,inactive,
Cc1cn(CCN2CCN(c3ccccc3-c3cc(C#N)cc(C(=O)NCCCN4CCCC4)c3)CC2)c2ccccc12,,inactive,
Cc1cc2ncc(C(=O)NCC(C)(C)NCC(=O)N3CCC[C@H]3C#N)cn2n1,,,inactive
Cc1cc2c(N3CCCC3)nc(N3CCCC3)nc2n1C,-12.1% (inactive),,
Cn1nc(C(C)(C)C)cc1C(=O)N[C@@H](Cc1cccc(Cl)c1)C(=O)NCC#N,,inactive,
O=C(Nc1cc(C(F)(F)F)ccc1N1CCCCC1)c1ccncc1,-11.1% (inactive),,
O=C(NCC1(c2nc(-c3ccccc3)cs2)CCOCC1)c1cccc(-c2noc(C(F)(F)F)n2)c1,-18.4% (inactive),,
CCC[C@@]1(CCc2ccccc2)CC(O)=C([C@H](CC)c2cccc(NS(=O)(=O)c3ccc(C(F)(F)F)cn3)c2)C(=O)O1,,inactive,
Cc1ccc(CNc2ncnc3ccc(-c4ccc(CO)o4)cc23)o1,-19.2% (inactive),,
CC(C)(CNC(=O)c1cccc(-c2noc(C(F)(F)F)n2)c1)c1coc(-c2ccccc2)n1,2.28% (inactive),,
CC(C)CCNC(=O)[C@H](CC(C)C)NC(=O)[C@H]1O[C@@H]1C(=O)O,,,inactive
O=c1[nH]c([C@@H]2CCCN2)nc2c1oc1ccc(Cl)cc12,,inactive,
O=C(NC[C@H]1CN(c2ccc(N3CCOCC3=O)cc2)C(=O)O1)c1ccc(Cl)s1,,,inactive
COc1ccc2nc3n[nH]c(C)c3c(NCCOCCO)c2c1,,inactive,
CCCN1CCC=C(c2cc(-c3ccc(C)cc3)no2)C1,,,inactive
